Assay outcomes (PubChem)
In the library only some 12% were active in any assay of this set; here they are far more common.
HP1b binding inh: inhibitors of HP1-beta chromodomain binding to methylated histone tails | P83916 | AlphaScreen HP1-beta / biotin-H3K9me3 peptide binding | Potency, µM (highest dose often 114 µM), inactives show at the top dose activity change, negative = inhibition, most hits filed as inhibitors | 390,000 compounds, 0.56% hits | AID 540317; further: nearly all actives have a fitted effect of over 70% in size
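AlphaScreen: HP1-beta (50 nM) preformed 30 min with biotin-H3(1-18)K9me3 peptide (50 nM) in PBS pH 7.4, 0.01% Tween-20. Compound added for 30 min at RT, then streptavidin donor/nickel chelate acceptor beads (10 ug/mL) for 30 min.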
BAZ2B inh: blocks human BAZ2B | Q9UIF8 | AlphaScreen BAZ2B-H3K14Ac peptide displacement | Potency, µM (highest dose often 114 µM), without a hit: at the highest dose activity change, negative = inhibition, hits mostly inhibitors | 360,000 compounds, 4.4% hits | AID 504333; further: on the % scale 0 is the no-effect control and ±100 the full control effect; nearly all actives have a fitted effect of over 60% in size
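Protein-peptide AlphaScreen: BAZ2B 50 nM, b-H3K14Ac 50 nM, 1x PBS pH 7.4 + 0.01% Tween-20. Preincubation 30 min RT; cpd 30 min RT (top 110 uM); beads 20 min RT, light-protected.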
G9a inh: inhibitors of human histone lysine methyltransferase G9a. Potency, µM (titrated, usually from 102 µM), inactives show at the top dose activity, negative = inhibition, usual class: inhibitors. G9a H3K9 monomethylation, AlphaScreen, 2 h. AID 504332. 350,000 compounds, 8.8% hits; further: on the % scale 0 is the no-effect control and ±100 the full control effect; nearly all actives have a fitted effect of over 75% in size
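Methyltransferase reactions run at room temperature for 2 h (20 nM enzyme, 500 nM biotin-H3K9 peptide, 20 uM SAM) after a 15 min compound preincubation; product detected by AlphaScreen beads and anti-H3K9me1 antibody.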
Sfp PPTase inh: blocks B. subtilis Sfp PPTase activity; Q9F4F7; Biochemical Sfp PPTase activity, qHTS; Potency, µM, for inactives: largest response in the series, negative = inhibition, usual class: inhibitors; 310,000 compounds, 3.5% hits; AID 1490;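 further: the enzyme is Sfp with the accession as filed and its product quenches rhodamine fluorescence; 0% = enzyme reaction without inhibitor and -100% = no enzyme wells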
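Buffer: 50 mM Hepes-Na pH 7.6, 10 mM MgCl2, 0.01% Nonidet P-40, 0.01% BSA. Enzyme 15 nM, pre-exposed to compound 15 min; substrates then added and fluorescence change tracked over 30 min.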
JMJD2A Tudor: blocks the human JMJD2A Tudor domain; AlphaScreen JMJD2A-Tudor / H3K4me3 peptide binding; O75164; 390,000 compounds, 4.4% hits; Potency, µM (doses to about 114 µM), without a hit: at the highest dose activity change, negative = inhibition, hits mostly inhibitors; further: on the % scale 0 is the no-effect control and ±100 the full control effect; nearly all actives have a fitted effect of over 50% in size
Target sequence (O75164 whole entry, looked up, the tested form may be a part): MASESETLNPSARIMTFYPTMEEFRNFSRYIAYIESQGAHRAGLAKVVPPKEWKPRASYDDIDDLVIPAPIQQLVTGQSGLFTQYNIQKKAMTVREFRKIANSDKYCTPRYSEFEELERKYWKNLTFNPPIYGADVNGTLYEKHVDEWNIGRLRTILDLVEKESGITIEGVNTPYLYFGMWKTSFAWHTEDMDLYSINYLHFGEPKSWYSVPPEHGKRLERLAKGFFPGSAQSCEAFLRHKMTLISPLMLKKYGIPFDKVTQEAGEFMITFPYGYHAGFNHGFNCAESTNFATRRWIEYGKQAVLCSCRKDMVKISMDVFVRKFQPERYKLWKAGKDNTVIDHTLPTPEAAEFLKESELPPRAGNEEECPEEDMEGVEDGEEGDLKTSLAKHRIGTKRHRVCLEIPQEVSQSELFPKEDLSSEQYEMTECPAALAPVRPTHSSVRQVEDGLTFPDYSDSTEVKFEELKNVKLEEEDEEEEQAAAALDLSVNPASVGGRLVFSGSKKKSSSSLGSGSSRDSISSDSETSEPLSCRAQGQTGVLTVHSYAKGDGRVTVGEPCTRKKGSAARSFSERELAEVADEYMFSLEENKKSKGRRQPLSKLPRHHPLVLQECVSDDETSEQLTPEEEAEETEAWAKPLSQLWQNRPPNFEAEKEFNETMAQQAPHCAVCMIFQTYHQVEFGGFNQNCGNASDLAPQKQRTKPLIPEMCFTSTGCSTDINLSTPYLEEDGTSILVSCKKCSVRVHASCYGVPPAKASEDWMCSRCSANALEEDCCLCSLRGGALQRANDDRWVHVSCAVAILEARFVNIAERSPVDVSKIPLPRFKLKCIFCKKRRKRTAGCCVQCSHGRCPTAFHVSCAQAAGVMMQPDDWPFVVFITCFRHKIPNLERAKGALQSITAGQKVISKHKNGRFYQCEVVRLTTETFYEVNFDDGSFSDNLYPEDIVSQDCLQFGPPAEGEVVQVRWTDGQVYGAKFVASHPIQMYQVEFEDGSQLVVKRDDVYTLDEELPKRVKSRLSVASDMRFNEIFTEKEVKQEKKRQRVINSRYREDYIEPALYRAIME
The depositor's hits bear a star; ? = inconclusive; . = not tested or not shown; ! = not confirmed by another sample; [ ] = dose if it differs, or a comment. The call rests on the fitted dose curve; in most records, active means well fitted curve in the direction sought with a large enough effect; inconclusive means small, poorly fitted or top-dose-only effect, or another doubt; inactive means no such curve, though single readings can be large; an effect the other way counts as inactive or inconclusive. Potency means the concentration at half of the fitted maximal effect.

SMILES | HP1b binding inh | BAZ2B inh | G9a inh | Sfp PPTase inh | JMJD2A Tudor
C=CCn1c(O)c(/C=N/N2CCCCC2)c(=O)[nH]c1=O | 26% | -6% | . | 0% | -1%
CC1CC(NC(=O)C2C3CCC(O3)C2C(=O)O)CC(C)(C)C1 (centres undefined) | 2% | -12% | -23%[59 µM] | 5% | -15%
NP(=O)(OCCCc1ccccc1)c1ccccc1 (centres undefined) | 25% | -1% | -18% | 11% | -18%
CCCOP(=O)(OCCC)C(Nc1ccc(C(C)C)cc1)c1ccc([N+](=O)[O-])cc1 (centres undefined) | -23% | 56µM* | ? | -11% | ?
N#C/C(=C\c1cccc(O)c1)C(=O)O | . | . | . | -12% | .
Cn1c(=O)c2c(-c3ccccc3)n3c(c2n(C)c1=O)C(c1ccco1)Nc1ccccc1-3 (centres undefined) | 49% | -3% | ? | . | -11%
CC1(C)C(C(=O)NCc2ccco2)C1(C)C | 18% | 0% | -10%[59 µM] | -18% | -14%
O=C(NC1(C(F)(F)F)Oc2ccc(Cl)cc2O1)N1CCC2(CC1)OCCO2 (centres undefined) | -5% | 79µM* | ? | 79µM* | 32µM*
CC(=O)Nc1ccc(NC(=O)Oc2ccccc2)cc1 | 9% | -21% | ? | 12% | -13%
CC1CCC(NCCc2ccc3c(c2)OCO3)CC1 (centres undefined) | ? | ? | ? | 0% | 3.2µM*
COP(=S)(OC)SCN1C(=O)c2ccccc2C1=O | 15% | -6% | 16µM* | 35µM* | -14%
Fc1ccccc1N1CCN(Cc2c(F)cccc2F)CC1 | ? | 32µM* | 1.4µM* | ? | 3.5µM*
CCCCC(=O)C1C(=O)NC(=O)NC1=O | 21% | -30% | -11%[59 µM] | -7% | 56µM*
CSc1nc(N)c(N=Nc2ccc([As](=O)(O)O)cc2)c(=O)[nH]1 | 41% | -18% | 8.9µM* | 2.8µM* | ?
CCCC(C)C1(CC)C(=O)NC(=O)NC1=O (centres undefined) | . | . | -43%[2.33 µM] | 11% | .
CCC(=NCc1ccco1)c1c(O)n(-c2ccc(C)cc2)c(=O)[nH]c1=O | 7% | 2% | . | 8% | -11%
CN(C)c1ccc(CN2CCc3nc(N4CCN(c5ccccn5)CC4)ncc3C2)cc1 | 28µM* | 25µM* | ? | . | 35µM*
O=C(Nc1ccc(Oc2ccc(Cl)cc2)c(Cl)c1)c1cc(I)cc(I)c1O | -13% | ? | ? | -8% | 79µM*
COc1ccccc1CN1CCN(C(=O)COc2cccc(C)c2)CC1 | ? | 50µM* | ? | -25% | 32µM*
C[N+]1(C)CCN(c2ccccc2)CC1 | 0% | -32% | 8.4µM*! | 19% | 45µM*
O=C(O)CCCc1ccc(N(CCCl)CCCl)cc1 | 22% | 56µM* | -1%[59 µM] | -9% | -31%
CN(C(=O)COC(=O)c1ccc([N+](=O)[O-])cc1Cl)C1CCCCC1 | 8% | ? | ? | -3% | -23%
COc1cccc(CN2CCN(C(=O)Cc3ccccc3OC)CC2)c1 | 30% | -10% | . | 8% | -5%
COc1cc(CC(=O)OCC2=C[C@H]3[C@@H]4C(C)(C)[C@]4(OC(C)=O)[C@H](OC(=O)Cc4ccccc4)[C@@H](C)[C@]3(O)[C@@H]3C=C(C)C(=O)[C@@]3(O)C2)ccc1O | . | . | ? | -2% | .
COc1cc(CN2CCc3nc(N4CCN(c5ncccn5)CC4)ncc3C2)cc(OC)c1OC | -14% | 45µM* | ? | . | 50µM*
SMILES | HP1b binding inh | BAZ2B inh | G9a inh | Sfp PPTase inh | JMJD2A Tudor
Cc1ccc2c(c1)NP(=S)(Oc1ccccc1)N2 (centres undefined) | -17% | . | . | . | -25%
O=C1CCC[C@H]2[C@H]3CCCN4CCCC(=CN12)[C@@H]34 | . | . | . | -17% | .
COc1ccc2c(c1OC)C(=O)O[C@@H]2C1c2cc3c(cc2CCN1C)OCO3 (some centres undefined) | . | . | . | 23% | .
Cc1cc(C)c(N)cc1C | 52% | -8% | -1%[0.501 µM] | . | -23%
O=C1NC(=O)C(=CN2CCc3ccccc32)C(=O)N1 | 2% | -3% | 13µM* | -29% | -18%
COc1ccc(-c2cc(=Nc3cccc(C(=O)O)c3)c3cc(C)ccc3o2)cc1 | 0% | . | ? | -2% | ?
CCOC(=O)C1CCN(/C=C2/C(=O)NC(=O)N(c3cccc(C)c3C)C2=O)CC1 | 28% | ? | . | ? | -12%
CCOC(=O)C1SC2(C(F)(F)F)CC1(O)c1c(C)cc(C)nc1O2 (centres undefined) | 38% | 3% | 20%[59 µM] | 14% | -1%
CCc1ccccc1N1C(=O)/C(=C/c2ccc(N3CCN(C)CC3)o2)C(=O)NC1=S | ? | ? | ? | -7% | 56µM*
CCOP(=O)(OCC)c1cc(CC)ccc1O | 11% | 5% | 8% | 19% | 5%
C#C[C@]1(O)CC[C@H]2[C@@H]3CCC4=CC(=O)CCC4=C3C=C[C@@]21CC | . | . | -35%[12.7 µM] | 14% | .
CC(C)OP(=O)(OC(C)C)C(Nc1ccccc1)c1ccccc1C(F)(F)F (centres undefined) | 23% | 5% | 18%[59 µM] | 37% | -19%
c1cnc(N2CCNCC2)nc1 | 43% | ? | 18µM* | -30% | ?
Cc1ccccc1N1C(=O)NC(=O)/C(=C\c2cc(Br)c(N3CCOCC3)o2)C1=O | ? | ? | ? | -17% | -27%
CC(=NCc1ccc(F)cc1)c1c(O)n(C)c(=O)n(C)c1=O | 30% | 6% | 11%[59 µM] | 21% | -16%
CCOC(=O)C(NC(C)=O)C(OC(C)=O)c1cccc(N(CCCl)CCCl)c1 (centres undefined) | 18% | -18% | 14µM* | 2% | -15%
COc1ccc(CCN)cc1OC | 29% | -11% | 49%[59 µM] | -10% | -10%
C=CCn1c(O)c(C(C)=NCc2ccc3c(c2)OCO3)c(=O)[nH]c1=O | 10% | -1% | 3%[12.7 µM] | 3% | -15%
O=P(Oc1ccccc1)(Oc1ccccc1)c1ccccc1 | 80% | 0.89µM* | . | -17% | 34%
C=CCN1C(=O)/C(=C/c2cc(C)n(-c3ccccn3)c2C)C(=O)NC1=S | 26% | -5% | ? | ? | -19%
CCOc1ccc([N+](=O)[O-])cc1CNCCc1ccccc1 | 32% | -15% | 3% | 27% | -9%
Clc1ccc(CNC2CN3CCC2CC3)cc1 (centres undefined) | 33% | -5% | -15%[59 µM] | 4% | -19%
O=C(NCCCN1CCCC1)c1ccc2c(c1)N(Cc1cccc(Cl)c1)C(=O)c1ccccc1S2=O (centres undefined) | 19% | -11%[57.1 µM] | 40µM* | -7% | -20%
